Bioassay records (PubChem BioAssay)
HEK cytotox = Cytotoxic Profiling in HEK 293 Cell Line of Diverse Libraries Using Quantitative High-Throughput Screening; 94,000 tested, 6.6% active; HEK 293 viability, ATP luminescence (CellTiter-Glo), 48-72 h; Potency, µM (highest dose often 115 µM), inactives show at the top dose activity change, negative = cytotoxicity, hits mostly inhibitors; also: % is scaled to controls: 0 for no effect and ±100 for the full control effect; nearly all actives have a fitted effect of over 60% in size
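Read-out: CellTiter-Glo ATP luminescence. Cells: HEK 293, 250 cells/well. Exposure: 48 or 72 hr, 37 degree Celsius.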
NIH3T3 tox = Cytotoxic Profiling in NIH 3T3 Cell Line of Diverse Libraries Using Quantitative High-Throughput Screening; 94,000 tested, 4.3% active; Potency, µM (highest dose often 96.7 µM), for inactives: at the highest dose activity change, negative = cytotoxicity, hits mostly inhibitors; NIH 3T3 viability, CellTiter-Glo ATP luminescence, 48-72 h; also: % is scaled to controls: 0 for no effect and ±100 for the full control effect; nearly all actives have a fitted effect of over 55% in size
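ATP-dependent luminescence (CellTiter-Glo) served as the viability signal for NIH 3T3 cells treated with compound for 48 or 72 hr at 37 °C.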
hNpr1 antagonist = Natriuretic polypeptide receptor (hNpr1) antagonism - Primary qHTS. Atrial natriuretic peptide receptor 1 (Homo sapiens), P16066. AID 1347048, 2019. 76,000 tested, 1.6% active. HEK293 hNpr1 GloSensor cGMP, ANP-stimulated luminescence. Potency, µM (doses to about 46.3 µM), inactives show at the highest dose activity change, negative = inhibition, actives largely listed as inhibitors; calls by dose curve; also: % is scaled to controls: 0 for no effect and ±100 for the full control effect; nearly all actives have a fitted effect of over 60% in size
Target sequence (P16066 whole entry, looked up): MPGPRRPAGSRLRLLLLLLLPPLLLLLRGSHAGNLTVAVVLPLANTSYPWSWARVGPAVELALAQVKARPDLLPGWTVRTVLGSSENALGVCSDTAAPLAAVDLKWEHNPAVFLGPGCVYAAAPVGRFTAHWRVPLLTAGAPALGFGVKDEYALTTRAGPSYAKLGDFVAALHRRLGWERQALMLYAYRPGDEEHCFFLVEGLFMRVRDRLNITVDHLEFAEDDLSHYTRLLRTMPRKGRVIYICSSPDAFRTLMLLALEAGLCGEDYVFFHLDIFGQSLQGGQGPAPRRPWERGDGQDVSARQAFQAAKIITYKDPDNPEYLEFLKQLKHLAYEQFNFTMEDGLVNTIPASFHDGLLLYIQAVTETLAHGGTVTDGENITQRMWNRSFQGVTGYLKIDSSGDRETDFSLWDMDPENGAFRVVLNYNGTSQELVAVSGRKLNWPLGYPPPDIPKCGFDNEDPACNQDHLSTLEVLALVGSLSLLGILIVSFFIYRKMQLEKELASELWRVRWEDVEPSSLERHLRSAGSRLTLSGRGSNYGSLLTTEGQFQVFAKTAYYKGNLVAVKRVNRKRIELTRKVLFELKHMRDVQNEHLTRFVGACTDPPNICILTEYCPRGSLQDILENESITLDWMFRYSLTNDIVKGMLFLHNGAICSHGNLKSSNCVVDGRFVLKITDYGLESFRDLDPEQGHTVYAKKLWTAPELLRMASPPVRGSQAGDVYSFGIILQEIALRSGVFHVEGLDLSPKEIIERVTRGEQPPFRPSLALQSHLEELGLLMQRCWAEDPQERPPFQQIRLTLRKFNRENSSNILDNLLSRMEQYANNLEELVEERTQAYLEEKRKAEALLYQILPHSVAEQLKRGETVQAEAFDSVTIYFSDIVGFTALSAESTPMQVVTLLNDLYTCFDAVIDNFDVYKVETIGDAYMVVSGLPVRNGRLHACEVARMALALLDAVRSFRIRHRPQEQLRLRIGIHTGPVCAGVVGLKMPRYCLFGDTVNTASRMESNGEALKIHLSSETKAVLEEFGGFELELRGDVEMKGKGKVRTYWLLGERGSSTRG
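Compound pre-incubated 30 min at room temperature on GloSensor-loaded HEK293 cells stably carrying hNpr1 and the pGS-40F cGMP biosensor. Stimulation uses hNppA at 0.1 nM final; luminescence is taken at baseline and 20 min post-agonist.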
FLuc inh = Firefly luciferase inhibition profiling of diverse chemical library using quantitative high-throughput screening; purified P. pyralis luciferase, luminescence, biochemical; Potency, µM (highest dose often 115 µM), most hits filed as inhibitors; 76,000 tested, 2.5% active; AID 1347043, 2019; also: % is scaled to controls: 0 for no effect and ±100 for the full control effect; nearly all actives have a fitted effect of over 65% in size
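FLuc 10nM, D-luciferin 10uM, ATP 10uM, Mg acetate 10mM, Tris acetate pH 7.5, Tween/BSA; cpd qHTS; enzyme added last; CCD luminescence.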
NPR1 antag cnf = Natriuretic polypeptide receptor (hNpr1) antagonism - Confirmation; shares compounds with hNpr1 antagonist; HEK293 hNpr1 cGMP GloSensor luminescence, ANP-stimulated; Potency, µM (doses to about 57.6 µM), inactives show at the highest dose activity change, negative = inhibition, hits mostly inhibitors; 1,400 tested, 76% active; AID 1347044, 2019; calls by dose curve; also: nearly all actives have a fitted effect of over 70% in size
NPR2 antag = Natriuretic polypeptide receptor (hNpr2) antagonism - Subtype selectivity assay. shares compounds with hNpr1 antagonist. HEK293 hNpr2 GloSensor cGMP luminescence, CNP-stimulated. Potency, µM (series often up to 57.6 µM), for the others: at the top dose activity change, negative = inhibition, usual class: inhibitors. 1,400 tested, 67% active. AID 1347046, 2019; calls by dose curve; also: nearly all actives have a fitted effect of over 70% in size
FLuc inh counter = Natriuretic polypeptide receptor (hNpr1) antagonism - Confirmation firefly luciferase (FLuc) inhibition counterscreen | shares compounds with hNpr1 antagonist | purified FLuc enzyme, luminescence, Km substrate | Potency, µM (top dose mostly 57.6 µM), for the others: top-dose activity change, negative = inhibition, actives largely listed as inhibitors | 1,400 tested, 0.7% active; also: 0% is about no effect
GloSensor ctrl = Natriuretic polypeptide receptor (hNpr1) antagonism - Counterscreen GloSensor control cell line | shares compounds with hNpr1 antagonist | HEK293 GloSensor cGMP, SNP-stimulated, luminescence | Potency, µM (highest dose often 57.6 µM), without a hit: at the top dose activity change, negative = inhibition, most hits filed as inhibitors | 1,400 tested, 69% active | AID 1347051, 2019; calls by dose curve; also: % is scaled to controls: 0 for no effect and ±100 for the full control effect; nearly all actives have a fitted effect of over 70% in size
Starred values were filed as active, the others as inactive; i = inactive; u = inconclusive; x = no result shown; [ ] = another dose, or the depositor's remark. Sampled rows, rich in hits. Any-hit rate of the full collection: about 11%. Unless noted, calls follow the shape of the dose curve; as a rule, active = well fitted curve in the direction sought with a large enough effect; inconclusive = small, poorly fitted or top-dose-only effect, or another doubt; inactive = no such curve, though single readings can be large; an effect the other way counts as inactive or inconclusive. Potency is read from the fitted curve at half-maximal effect.

SMILES	HEK cytotox	NIH3T3 tox	hNpr1 antagonist	FLuc inh	NPR1 antag cnf	NPR2 antag	FLuc inh counter	GloSensor ctrl
CNC(=O)C1(C)CN(Cc2ccccc2)Cc2ccc(NCC(C)C)nc21 (centres undefined)	u	u	u	i	x	x	x	x
COc1cc(NC(=O)C2CN(S(=O)(=O)C3CC3)CC23CCCCC3)cc(OC)c1 (centres undefined)	u	u	-15.0%	i	x	x	x	x
COc1ccc(CN2CCc3nc(C(=O)NCCOc4ccccc4)oc3CC2)cn1	u	u	u	i	44.4µM*	u	-0.8%[86.2 µM]	u
COc1cccc(-c2cc3c(=O)n(CCNC(=O)c4cc(F)cc(F)c4)ccn3n2)c1	u	u	-25.2%	i	x	x	x	x
O=C(c1ccc(F)cc1Cl)N1CCC(Cc2nc(-c3ccccc3)no2)CC1	u	u	5.62µM*	i	5.44µM*	5.44µM*	-1.0%	4.32µM*
COc1ccc(C(=O)N2CCN(c3cc(-c4ccc(Cl)cc4)[nH]n3)CC2)cc1	35.5µM*	7.08µM*	8.91µM*	i	15.3µM*	17.2µM*	-0.5%	10.9µM*
O=C(c1ccc(C(F)(F)F)cc1)N1CCn2c(nn(-c3ccncc3)c2=O)C1	u	u	u	i	24.3µM*	u	4.2%[86.2 µM]	21.7µM*
COc1ccc(C2Cn3nnc(-c4noc(C5CCCCC5)n4)c3CO2)cc1 (centres undefined)	9.6%	i	-1.2%	i	u	u	0.8%	-5.0%
O=C(NCCNC(=O)c1ccc(-c2cccc(C(F)(F)F)c2)cc1)c1ccccc1	-24.7%	-5.6%	x	x	x	x	x	x
COc1cccc(CN2CCOC3(CCN(Cc4ccc(OC)nc4)CC3)C2=O)c1	u	-16.8%[138 µM]	-18.9%[70.6 µM]	i	x	x	x	x
Cc1cc(NC(=O)C(C)(C)Oc2nn(CCOc3ccccc3)c3ccccc23)n(C)n1	u	u	25.1µM*	i	35.3µM*	35.3µM*	2.5%[86.2 µM]	31.4µM*
COc1ccc(C2Cn3nnc(C(=O)N4CCN(C(=O)c5sccc5C)CC4)c3CO2)cc1 (centres undefined)	u	-8.0%	u	i	21.7µM*	27.3µM*	0.9%	21.7µM*
COc1ccc(OC)c(NC(=O)Cn2c(N3CCC(C)CC3)nc(C)cc2=O)c1	u	u	12.6µM*	i	21.7µM*	21.7µM*	3.9%	24.3µM*
Cc1cccc2c1nc1n2[C@@H](CNCc2ccc(S(C)(=O)=O)cc2)COC1	u	u	25.1µM*	i	31.4µM*	35.3µM*	0.0%[86.2 µM]	22.2µM*
Cc1cccc(N2CCN(C(=O)CCc3ccnc(N4CCCC4)c3)CC2)c1	u	-22.3%	-14.6%	i	x	x	x	x
COc1cc(-c2nccc3c(=O)cc(N4CCOCC4)oc23)ccn1	-15.1%[172 µM]	u	4.9%[70.6 µM]	i	x	x	x	x
CCn1cc(CN(C)C2CCc3nn(CC4CC4)c(=O)n3CC2)c(C)n1 (centres undefined)	4.4%	-6.4%	0.5%	i	x	x	x	x
